Data taken from PubChem BioAssay (NCATS).
Inconclusive results are not listed. The source made the active and inactive calls. Unless noted, calls come from the whole dose curve; as a rule, active = well fitted curve in the direction sought with a large enough effect; inconclusive = small, poorly fitted or top-dose-only effect, or another doubt; inactive = no such curve, though single readings can be large; an effect the other way counts as inactive or inconclusive.

Columns and labels:
[1] = Identifying Small Molecule Inhibitors of Pancreatic Cancer Stem Cells (A2780, Spheroid) (AID 1259357); conditions: Potency: A2780 spheroid viability;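 note: spheroids pre-formed over 14 days in stem cell medium on hydrogel; compound exposure lasted 48 h before the ATP luminescence read; 100% = DMSO treated cells and 0% = wells without cells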
How it was run: (§1)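 Spheroids grown 14 days in stem cell media on nonadherent hydrogel before screening; cells attached 4 h, then compound exposure 48 h at 37C, 5% CO2. CellTiter-Glo luminescence normalized to DMSO (no inhibition) and no-cell wells (full inhibition).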

[2] = Identifying Small Molecule Inhibitors of Pancreatic Cancer Stem Cells (SN12C, Adherent) (AID 1259358);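 note: cell survival measured after 48 h of compound exposure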
How it was run: (§2)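 After a 4 h attachment period, compounds were pinned into wells and cultures held 48 h under standard incubator conditions. Viability was then measured as CellTiter-Glo luminescence following 10 min at room temperature.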

[3] = Identifying Small Molecule Inhibitors of Pancreatic Cancer Stem Cells (SN12C, Spheroid) (AID 1259360); conditions: Potency: SN12C spheroid viability;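 note: 100% = DMSO-treated cells and 0% = wells without cells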
How it was run: as §1

[4] = Identifying Small Molecule Inhibitors of Pancreatic Cancer Stem Cells (A278, Adherent) (AID 1259361); note: nearly all actives have a fitted effect of over 35% in size
How it was run: as §2

[5] = qHTS profiling of the MIPE4 collection as inhibitors of Plasmodium falciparum (3D7) proliferation (AID 743344; call rule not given here;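 note: scaled between DMSO vehicle wells and 0.29 µM artemisinin as full inhibition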); conditions: P. falciparum 3D7 in erythrocytes, SYBR Green DNA fluorescence, 72 h; at 28.5 µM (top of the series) unless noted
How it was run: (§3)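 Erythrocytes infected with P. falciparum (0.3% parasitemia, 2.5% hematocrit) incubated with compounds 72 h at 37 C, 5% CO2. Lysis with saponin/Triton buffer containing SYBR Green I, overnight at room temperature in the dark; DNA fluorescence (485/535 nm) normalised to 0.29 uM artemisinin and DMSO.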

[6] = qHTS profiling of the MIPE4 collection as inhibitors of Plasmodium falciparum (DD2) proliferation (AID 743345; call rule not given here); conditions: P. falciparum Dd2 in erythrocytes, SYBR Green DNA, 72 h; at 28.5 µM (top of the series) unless noted
How it was run: as §3

[7] = qHTS profiling of the MIPE4 collection as inhibitors of Plasmodium falciparum (DD2) proliferation (Rep 2) (AID 743346; call rule not given here); conditions: P. falciparum Dd2 in erythrocytes, SYBR Green DNA, 72 h; at 28.5 µM (top of the series) unless noted
How it was run: as §3

[8] = qHTS profiling of the MIPE4 collection as inhibitors of Plasmodium falciparum (HB3) proliferation (AID 743347; call rule not given here;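 note: plate controls were DMSO vehicle wells for no effect and artemisinin wells for full effect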); conditions: P. falciparum HB3 in erythrocytes, SYBR Green DNA, 72 h; at 28.5 µM (top of the series) unless noted
How it was run: as §3

[9] = High-throughput drug toxicity screening in the BPDCN cell line Gen2.2 (AID 1224824; call rule not given here;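 note: cells exposed to compounds for 48 h before reading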); conditions: Gen2.2 BPDCN cells; at 45.8 µM (top of the series) unless noted
How it was run: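 Readout is ATP luminescence from Gen2.2 cells after two days of drug exposure in serum-containing medium at 37 °C. Values express percent activity, with vehicle defining full signal and 9.2 uM bortezomib defining zero.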

[10] = High-throughput drug toxicity screening in the BPDCN cell line Cal-1 (AID 1224825; call rule not given here); conditions: Cal-1 BPDCN cell viability, qHTS; at 45.8 µM (top of the series) unless noted
How it was run: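 Exponentially growing Cal-1 cells, 500 per well in phenol red-free RPMI with 10% FBS, were exposed to compounds for 48 h at 37 °C, 5% CO2. Viability was read by CellTiter-Glo luminescence and normalised to DMSO (100%) and 9.2 uM bortezomib (0%).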

[11] = qHTS assay for measurement of the activity of small molecule inhibitors on Zika virus induced Caspase-3 activity in human iPSC derived neural progenitor cells (hNPCs) (AID 1224857); note: nearly all actives have a fitted effect of over 65% in size; note: potency is the fitted concentration of half-maximal effect
How it was run: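 In medium with heparin 2 ug/ml and cyclopamine 2 uM, hNPCs (350 cells/well) received compound for one hour and then Zika virus at 2 FFU/cell; caspase activity was measured by Caspase-Glo 3/7 luminescence 6 h post-infection.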

[12] = qHTS assay for measurement of the activity of small molecule inhibitors on Zika virus induced Caspase-3 activity in human astrocytoma cells (AID 1224859);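 note: plate controls were ZIKV-infected untreated cells for no effect and uninfected cells for full effect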
How it was run: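 A cell-based luminescent caspase-3/7 assay used SNB-19 cells infected with ZIKV (2 FFU/cell) for 6 h following 1 h compound pretreatment.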

[13] = qHTS Screen of the MIPE 4.0 Collection Against Ewings Sarcoma (RDES) (AID 1259252); note: nearly all actives have a fitted effect of over 35% in size; note: potency is the fitted concentration of half-maximal effect
How it was run: (§4)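 Measured: ATP luminescence (CellTiter-Glo) 10 min after reagent addition, following 48 h drug treatment. Relative luciferase units converted to percent activity, with no-cell wells as full and DMSO wells as zero inhibition.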

[14] = qHTS Screen of the MIPE 4.0 Collection Against Ewings Sarcoma (TC71) (AID 1259253); note: nearly all actives have a fitted effect of over 40% in size; note: potency is the fitted concentration of half-maximal effect
How it was run: as §4

[15] = qHTS Screen of the MIPE 4.0 Collection Against Ewings Sarcoma (TC32) (AID 1259256); note: nearly all actives have a fitted effect of over 45% in size; note: potency is the fitted concentration of half-maximal effect
How it was run: as §4

[16] = qHTS Screen of the MIPE 4.0 Collection Against Ewings Sarcoma (EW8) (AID 1259255); note: nearly all actives have a fitted effect of over 35% in size; note: potency is the fitted concentration of half-maximal effect;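 for viability: 100% = DMSO-treated cells and 0% = medium-only wells without cells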
How it was run: as §4

[17] = qHTS assay to identify small molecule inhibitors of chordoma cells - UCH-1 (AID 1259355); note: % is set by controls: 0 for no effect and ±100 for the full control effect; nearly all actives have a fitted effect of over 55% in size
How it was run: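 Luminescent ATP read-out (CellTiter-Glo, 30min at room temperature) measured viability of UCH-1 cells exposed for 48hr to test drugs at 15 concentrations, co-dosed with a five-agent combination of auranofin, camptothecin, doxorubicin, rubitecan and topotecan.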

[18] = qHTS assay to identify small molecule inhibitors of chordoma cells - UCH-2 (AID 1259356); note: % is set by controls: 0 for no effect and ±100 for the full control effect

Compound	Potency [1]	Potency [2]	Potency [3]	IC50 (viability decrease) [4]	parasite growth, % of DMSO control [5]	parasite growth remaining, % of DMSO control (lower = more inhibition) [6]	parasite growth, % of control (lower = inhibition) [7]	growth, % of control [8]	cell viability, % of control (lower = more cytotoxic) [9]	viability (% of control) [10]	Potency [11]	Potency [12]	Potency [13]	Potency [14]	Potency [15]	Potency [16]	outcome [17]	outcome [18]
CCCCCCCCCCCCCC(=O)N[C@H](CO)[C@H](O)c1ccc([N+](=O)[O-])cc1	inactive																	
CC(O)=C(C#N)C(=O)Nc1ccc(C(F)(F)F)cc1		inactive	inactive	16.6 µM (active)														
CCOc1ccccc1N=Nc1c(C)[nH]n(-c2nc(-c3ccccc3)cs2)c1=O					92.5%	102%	82.1%	87.1%	97.4%	63.6%	inactive	inactive	16.6 µM (active)	20.9 µM (active)	11.8 µM (active)			
Cc1cnc(-c2cc(N3CCN(C(=O)CCS(C)(=O)=O)CC3)ncc2Cl)c(C)c1					58.6%	93.9%	110%	76.4%	120%	64.7%	inactive	inactive	inactive	inactive		inactive		
CCC(C)SSc1ncc[nH]1 (stereo unspecified)					86.2%	94.1%		92.3%	7.07%	6.97%	26.4 µM (active)	inactive	23.5 µM (active)	26.4 µM (active)		11.8 µM (active)		
CN[C@@H](C)[C@H]1[C@H](O)C[C@@]2(C)[C@@H]3CC[C@H]4C(C)(C)[C@@H](NC)CC[C@@]45C[C@@]35CC[C@]12C					16.9%	50.3%	12.6%	13.3%	71.1%	89.5%	inactive	inactive	inactive	inactive		inactive		
CCC[C@H](Nc1nc(-c2ccc(NC(=O)NCC)c(OC)c2)ncc1C)c1cccnc1					4.72%	7.78%	20.1%		9.57%	4.63%	inactive	inactive	0.0093 µM (active)	0.0093 µM (active)	inactive			
Cc1cnc(CNC(=O)c2c(=O)c3ccc(N4CCCN(C)CC4)nc3n3c2sc2ccccc23)cn1					6.1% [at 9.64 µM]	8.18% [at 9.64 µM]	13.1% [at 9.64 µM]	3.84% [at 9.64 µM]	230% [at 23.2 µM]	1.44% [at 23.2 µM]	inactive	inactive	7.24 µM (active)	7.24 µM (active)	inactive			
CN1CCN2c3ncccc3Cc3ccccc3C2C1 (stereo unspecified)					85.3%	93.6%		75.6%	260%	112%	inactive	inactive	inactive	inactive	inactive		inactive	inactive
CC1=C(CC(=O)O)c2cc(F)ccc2C1=Cc1ccc(S(C)=O)cc1 (stereo unspecified)					79.1%	91.5%	64.2%	52.4%	6.5%	7.86%	inactive	inactive	1.18 µM (active)	1.32 µM (active)	1.48 µM (active)			
